Source: PubChem BioAssay (NCI)
Compounds without any hit were thinned out: in the full panel of roughly 83,000, 20% have a hit.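 The endpoint reported here, percent growth, reads 100 for growth as untreated, 0 for no net growth and -100 for all cells dead.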 Unmarked numbers belong to inactive results. The source made the active and inactive calls. The calls were made as follows: active = growth percent below 10; inactive = the rest.

Columns and labels:
Test in all cases: NCI-60 one-dose screen, 48 h (100 = growth as untreated, 0 = no growth, -100 = all killed)
Details in all cases: 10 µM
K-562 leukemia = tested on: K-562 leukemia
MALME-3M melanoma = tested on: MALME-3M melanoma
MDA-MB-231 breast = tested on: MDA-MB-231 breast
RXF 393 renal = tested on: RXF 393 renal
SF-268 CNS = tested on: SF-268 CNS
SF-295 CNS = tested on: SF-295 CNS
SF-539 CNS = tested on: SF-539 CNS
M14 melanoma = tested on: M14 melanoma
HCT-15 colon = tested on: HCT-15 colon
HT29 colon = tested on: HT29 colon
SNB-75 CNS = tested on: SNB-75 CNS
SNB-19 CNS = tested on: SNB-19 CNS
U251 CNS = tested on: U251 CNS
PC-3 prostate = tested on: PC-3 prostate
SK-MEL-5 melanoma = tested on: SK-MEL-5 melanoma
UACC-62 melanoma = tested on: UACC-62 melanoma
LOX IMVI melanoma = tested on: LOX IMVI melanoma
SK-MEL-28 melanoma = tested on: SK-MEL-28 melanoma
SK-MEL-2 melanoma = tested on: SK-MEL-2 melanoma
UACC-257 melanoma = tested on: UACC-257 melanoma

Row | SMILES | growth (K-562 leukemia) | growth (MALME-3M melanoma) | growth (MDA-MB-231 breast) | growth (RXF 393 renal) | growth (SF-268 CNS) | growth (SF-295 CNS) | growth (SF-539 CNS) | growth (M14 melanoma) | growth (HCT-15 colon) | growth (HT29 colon) | growth (SNB-75 CNS) | growth (SNB-19 CNS) | growth (U251 CNS) | growth (PC-3 prostate) | growth (SK-MEL-5 melanoma) | growth (UACC-62 melanoma) | growth (LOX IMVI melanoma) | growth (SK-MEL-28 melanoma) | growth (SK-MEL-2 melanoma) | growth (UACC-257 melanoma) [%]
1 | Clc1ccc(Nc2ccnc(NCCCNc3ccnc4cc(Cl)ccc34)n2)cc1 | -56.9% (active) | -81% (active) | -86% (active) | -89.3% (active) | -75.8% (active) | -81.1% (active) | -96.8% (active) | -80% (active) | -60.6% (active) | -69.3% (active) | -89.2% (active) | 4.15% (active) | -93.2% (active) | -27.5% (active) | -100% (active) | -90.5% (active) | -77.5% (active) | -92.1% (active) | -91% (active) | –
2 | O=C(Nc1nc2ccc(F)cc2s1)c1cc(-c2ccc(F)cc2)n2nc(-c3ccccc3)cc2n1 | 99.9% | -1.39% (active) | 83.5% | 104% | – | 94.8% | 93.6% | 81% | 90.8% | – | 70.7% | 88% | 102% | 84.2% | 68.3% | 66.3% | 85.9% | 58.1% | 111% | 59.2
3 | COc1ccc(-c2nc3ncccn3c2-c2nnc(-c3ccsc3C)o2)cc1 | 92.2% | 80.8% | 80.6% | 82.8% | – | 80.3% | 86.4% | 107% | 88.9% | 103% | 17.5% | 68.9% | 72.4% | 83.6% | 81% | 78.3% | 88.4% | 78.2% | – | 78.4
4 | CCCCCCCCCCCCC1C/C=C\CCCC(=O)O1 (configuration not stated) | 101% | 107% | 119% | – | 103% | 103% | 107% | 100% | 97.2% | 107% | 102% | 110% | 109% | 112% | 109% | 108% | 113% | 126% | 111% | 118
5 | Cc1cc(Nc2ccc(Cl)cc2)nc(NCCCNc2ccnc3cc(Cl)ccc23)n1 | -53.8% (active) | -82.2% (active) | -88.2% (active) | -91.9% (active) | -66.5% (active) | -68.2% (active) | -100% (active) | -87.5% (active) | -54.3% (active) | -91.4% (active) | -94.9% (active) | -14.3% (active) | -91.3% (active) | -19.4% (active) | -99.8% (active) | – | -83.8% (active) | -99.8% (active) | -93.4% (active) | –
6 | Fc1ccc(-c2nnc(-c3c(-c4ccc(F)cc4)nc4ccccn34)o2)cc1 | 87.2% | 120% | 78.9% | 85.9% | – | 88.7% | -10.1% (active) | 116% | 98.5% | 79.2% | 37.4% | 92.8% | 81.2% | 84.6% | 80.4% | 92.2% | 65.4% | 85% | 120% | 85.1
7 | Cc1cc(Cl)nc(N(CCCNc2ccnc3cc(Cl)ccc23)Cc2cccs2)n1 | -11.7% (active) | -30% (active) | 17.2% | 0.398% (active) | 38.6% | 13.1% | 3.33% (active) | -7.28% (active) | 8.59% (active) | 1.59% (active) | 55.6% | 42.9% | 8.68% (active) | 10.1% | -74.3% (active) | 10% | -1.18% (active) | 16.1% | 16.9% | –
8 | Cc1cc(N(CCCNc2ccnc3cc(Cl)ccc23)Cc2ccc3c(c2)OCO3)nc(N2CCOCC2)n1 | -6.17% (active) | -71.4% (active) | 14.4% | -48% (active) | 36.6% | -9.78% (active) | -72.9% (active) | -71.1% (active) | 4.7% (active) | 3.19% (active) | 61.4% | 32.3% | 5.18% (active) | 27.1% | -88.1% (active) | 27.1% | -24.2% (active) | -44.7% (active) | 32.4% | –
9 | O=C(Nc1cccc(Br)c1)c1cc(=O)[nH]c2ccccc12 | 55.8% | 101% | 93.6% | 77.4% | 94.8% | 112% | 92% | 104% | 92.4% | 107% | 70.6% | 97.9% | – | 79.2% | 95.5% | – | 89.3% | 107% | 56.6% | –
10 | COc1ccc(Nc2ccnc(NCCNc3ccnc4cc(Cl)ccc34)n2)cc1 | 3.54% (active) | -1.18% (active) | 37.3% | 55.7% | 54.5% | 46.1% | -14.4% (active) | -16.6% (active) | 36.8% | 9.08% (active) | 78.9% | – | 59.1% | 30.1% | -50.8% (active) | 74.9% | 8.82% (active) | -29% (active) | 71.8% | –
11 | Clc1ccc(Nc2ccnc(NCCNc3ccnc4cc(Cl)ccc34)n2)cc1 | -54.6% (active) | -83.6% (active) | -20.4% (active) | 0.0582% (active) | -10.7% (active) | -58.9% (active) | -94.5% (active) | -86.8% (active) | 3.75% (active) | -37.4% (active) | 4.36% (active) | 69.6% | -48% (active) | 14.7% | -100% (active) | -79.5% (active) | -79.5% (active) | -100% (active) | -76.1% (active) | –
12 | COc1ccc(Nc2cc(C)nc(NCCCNc3ccnc4cc(Cl)ccc34)n2)cc1 | -42.2% (active) | -86.2% (active) | -67.7% (active) | -90.4% (active) | -54.5% (active) | -78.8% (active) | -100% (active) | -81.1% (active) | -55.8% (active) | -70.2% (active) | -82.5% (active) | 6.85% (active) | -88.8% (active) | 7.12% (active) | -100% (active) | -89.8% (active) | -80% (active) | -100% (active) | -94.6% (active) | –
13 | COc1cc(Nc2ccnc(NCCCNc3ccnc4cc(Cl)ccc34)n2)cc(OC)c1 | -51.1% (active) | -87.7% (active) | -54.6% (active) | -83.3% (active) | -19.9% (active) | -75.9% (active) | -98.5% (active) | -85.6% (active) | 0.0216% (active) | -31.9% (active) | -58.6% (active) | 2.03% (active) | -64.4% (active) | 26.1% | -100% (active) | -82.5% (active) | -82.5% (active) | -100% (active) | -81.6% (active) | –
14 | CC(C)=CCc1cc(O)cc2c1OC(C=C(C)C)C1=C2C(=O)C2=C(C1=O)S(=O)(=O)CCN2 (configuration not stated) | 5.77% (active) | -64.7% (active) | 17.5% | 73.3% | 2.3% (active) | 85.5% | -19.2% (active) | 27.6% | 58% | – | 72.2% | 46.2% | -14.3% (active) | 6.32% (active) | 16.2% | 9.11% (active) | 4.91% (active) | 36.8% | 28.8% | –
15 | Clc1ccc2c(NCCCNc3nccc(Nc4ccc(Br)cc4)n3)ccnc2c1 | -68.8% (active) | -83.8% (active) | -90% (active) | -92.7% (active) | -84.3% (active) | -84.9% (active) | -93.1% (active) | -83.6% (active) | -65.8% (active) | -80.3% (active) | -93.9% (active) | -8.34% (active) | -98.3% (active) | -33.4% (active) | -100% (active) | -87.9% (active) | -85.8% (active) | -97.2% (active) | -96.7% (active) | –
16 | CN1CCC(CNc2cc(C3(C(=O)Nc4cc(C(=O)Nc5ccc(Cl)c(C(F)(F)F)c5)ccc4F)CC3)ncn2)CC1 | -60.3% (active) | -67.7% (active) | -32.2% (active) | -46.8% (active) | 18.2% | -54.4% (active) | -57.2% (active) | -52% (active) | -20.3% (active) | -26.6% (active) | 23.1% | -34.1% (active) | -37.5% (active) | -23% (active) | -95.4% (active) | 32.9% | -74.2% (active) | -54.7% (active) | -57.2% (active) | –
